In PubChem BioAssay (NCATS):
Results filed as inconclusive are left out. Active and inactive are the calls of the source. The call rests on the fitted dose curve; in most records, active means well fitted curve in the direction sought with a large enough effect; inconclusive means small, poorly fitted or top-dose-only effect, or another doubt; inactive means no such curve, though single readings can be large; an effect the other way counts as inactive or inconclusive. *1 amine or outer side, *2 acyl side, *3 side chain or, on linkers, in order; H or OH if unused. Where a SMILES comes first, the peptide text is derived from it. Bridges are numbered along the chain shown (N, C = ends). X6 = O=C(CCC[*:2])[*:1]

Legend:
[1] = system: CRL-7250; assay: Cytotoxic Profiling of Annotated Libraries Using Quantitative High-Throughput Screening (AID 1296008); conditions: Five cell lines viability, CellTiter-Glo ATP luminescence, 48-72 h; max response: active compounds read low; further: nearly all actives have a fitted effect of over 60% in size; on max response: on the % scale 0 is the no-effect control and ±100 the full control effect
Outline: (§1)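 Cytotoxicity was measured as CellTiter-Glo ATP luminescence, read after 10 min at room temperature. Compound treatment of the cells lasted 48 or 72 hr at 37 degrees Celsius in a qHTS format.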

[2] = system: HEK293; assay: as above; conditions: Five cell lines viability, CellTiter-Glo ATP luminescence, 48-72 h; max response: active compounds read low
Outline: as §1

[3] = system: HaCat; assay: as above; conditions: Five cell lines viability, CellTiter-Glo ATP luminescence, 48-72 h; max response: active compounds read low
Outline: as §1

[4] = system: KB-3-1; assay: as above; conditions: Five cell lines viability, CellTiter-Glo ATP luminescence, 48-72 h; max response: active compounds read low
Outline: as §1

[5] = system: NIH3T3; assay: as above; conditions: Five cell lines viability, CellTiter-Glo ATP luminescence, 48-72 h; max response: active compounds read low
Outline: as §1

[6] = system: HEK293T; assay: qHTS assay to identify novel small-molecules to repurpose for Merkel cell carcinoma treatment (AID 1296009); conditions: MCC and control cell lines, CellTiter-Glo viability, 72 h; series mostly up to 44.8 µM; further: nearly all actives have a fitted effect of over 60% in size
Outline: (§2)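 72 hr, 37 degree celsius; NPC 8-pt / MIPE 11-pt dose response; compound pinned in DMSO; CellTiter-Glo, 10 min RT, luminescence; normalized to no-cell and DMSO controls.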

[7] = system: NIH3T3; assay: as above; conditions: MCC and control cell lines, CellTiter-Glo viability, 72 h; at 44.8 µM (top of the series) unless noted
Outline: as §2

[8] = system: C33A; assay: Primary qHTS to identify gynecologic anti-cancer compounds using libraries of approved drugs and bioactive compounds (AID 1345084); conditions: Gynecologic cancer cell panel viability, ATPlite luminescence, 48 h; series mostly up to 57.5 µM; further: on the % scale 0 is the no-effect control and ±100 the full control effect; nearly all actives have a fitted effect of over 55% in size
Outline: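 In this quantitative HTS, cell killing is estimated from loss of ATP-dependent luciferase light. Cells see five compound concentrations over a 48 h exposure.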

COC(=O)C1(Cc2ccc(O)cc2)OC(=O)C(OC)=C1c1ccc(O)cc1 (configuration not stated)
inactive: max response [1] -4.87% | outcome [2] | max response [3] -3.39% | outcome [4] | outcome [5] | Potency [6] | outcome [7] | Potency [8]

Cc1coc2c1CC1OC1(C)CCC1OC1(C)C2 (configuration not stated)
inactive: max response [1] 4.59% | outcome [2] | max response [3] 3.75% | max response [4] 8.78% | outcome [5] | Potency [6] | outcome [7] | Potency [8]

COc1cc(/C=C/C(=O)OC(C)(C)C(OC2OC(CO)C(O)C(O)C2O)C(=O)OCc2ccc(OC3OC(CO)C(O)C(O)C3O)cc2)ccc1O (configuration not stated)
inactive: max response [1] -9.61% | outcome [2] | max response [3] 3.1% | max response [4] 5.7% | outcome [5] | Potency [6] | outcome [7] inactive [at 17.4 µM] | Potency [8]

O=C(NCc1ccc(OC(F)(F)F)cc1)C1c2ccccc2C(=O)N1C1CCOCC1 (configuration not stated)
inactive: outcome [1] | outcome [2] | max response [3] -6.26% | outcome [4] | outcome [5] | Potency [6] | outcome [7] | Potency [8]

C=C1C2=CC(O)C(C)C1(C)CC/C(C)=C/CCC1(C)OC1C2=O (configuration not stated)
inactive: max response [1] -9.54% | outcome [2] | max response [3] 1.13% | outcome [4] | outcome [5] | Potency [6] | outcome [7] | Potency [8]

Cc1cc(C)c(S(=O)(=O)N(Cc2ccc(-c3cccc(S(C)(=O)=O)c3)cc2)Cc2ccc(C(F)(F)F)o2)c(C)c1
inactive: max response [1] -5.2% | outcome [2] | max response [3] 2.94% | max response [4] -6.43% | outcome [5] | Potency [6] | outcome [7] | Potency [8]

C[C@@H]1O[C@@H](O[C@@H]2[C@@H](O)[C@@H](O)[C@H](O[C@@H]3[C@@H](O)[C@@H](O[C@]4(CO)O[C@H](CO)[C@@H](O)[C@@H]4OC(=O)/C=C/c4ccc(O)cc4)O[C@H](CO)[C@H]3OC(=O)/C=C/c3ccc(O)cc3)O[C@H]2C)[C@H](O)[C@H](O)[C@H]1O
inactive: max response [1] -4.29% | outcome [2] | max response [3] 1.83% | outcome [4] | outcome [5] | outcome [6] inactive [at 9.27 µM] | outcome [7] inactive [at 9.27 µM] | activity change, negative = cytotoxicity [8] 0.544% [at 11.6 µM]

CC(C)(OC1OC(CO)C(O)C(O)C1O)C1CCC(O)(CO)C2CC(O)C(C)(O)C2C1 (configuration not stated)
inactive: max response [1] -5.53% | outcome [2] | max response [3] 0.555% | max response [4] 2.34% | outcome [5] | Potency [6] | outcome [7] inactive [at 17.4 µM] | Potency [8]

COc1cc(CC(COC2OC(CO)C(O)C(O)C2O)c2cc(/C=C/CO)cc(OC)c2O)ccc1O (configuration not stated)
inactive: outcome [1] | outcome [2] | max response [3] 1.49% | max response [4] 1.74% | outcome [5] | Potency [6] | outcome [7] inactive [at 17.4 µM] | Potency [8]

O=C(O)c1cc(O)c2cccc(O)c2c1O[C@@H]1O[C@H](CO)[C@@H](O)[C@H](O)[C@H]1O
inactive: max response [1] -1.91% | outcome [2] | max response [3] 2.74% | max response [4] 4.95% | outcome [5] | Potency [6] | outcome [7] | Potency [8]

CC1(C)CCCC2(C)C(CO)C3CCC2C31 (configuration not stated)
inactive: max response [1] -0.786% | outcome [2] | max response [3] 0.929% | outcome [4] | outcome [5] | Potency [6] | outcome [7] | Potency [8]

Cc1cc(N2CCCCC2)nc2ccccc12
inactive: max response [1] -12.2% | outcome [2] | max response [3] -14.3% | outcome [4] | outcome [5] | Potency [6] | outcome [7] | Potency [8]

CC[C@H](C)[C@@H]1NC(=O)[C@H](Cc2ccc(OC)cc2)NC(=O)CCCSC[C@@H](C(=O)N2CCC[C@H]2C(=O)N[C@@H](CC(C)C)C(=O)NCC(N)=O)NC(=O)[C@H](CC(N)=O)NC(=O)[C@H](CCC(N)=O)NC1=O (Y(Me)IQNCPLG-NH2; linker N-5 via X6)
inactive: max response [1] -0.379% | outcome [2] | max response [3] -67.2% | outcome [4] | outcome [5] | Potency [6] | outcome [7] | Potency [8]

CC1(C)C(=O)C(C)(C)c2cc(C(=O)Nc3ccc(C(=O)O)cc3)ccc21
inactive: max response [1] 2.14% | outcome [2] | max response [3] -8.59% | outcome [4] | outcome [5] | Potency [6] | outcome [7] | Potency [8]
